Experimental data from PubChem BioAssay AID504466 (National Center for Advancing Translational Sciences (NCATS), 2011).
Screen size: about 330,000 compounds; about 4,200 (1.3%) were called active. About 6% were inconclusive and are not listed. The call rests on the fitted dose curve; in most records, active means well fitted activation curve with a large enough effect; inconclusive means small, poorly fitted or top-dose-only effect; inactive means no such curve, though single readings can be large or run the other way. The entries come from a sample that favours actives as a whole. Entries that show only a call come without a potency.

Assay: qHTS screen for small molecules that induce genotoxicity in human embryonic kidney (HEK293T) cells expressing luciferase-tagged ELG1; further: nearly all actives have a fitted effect of over 60% in size
Conditions: HEK293T ELG1-luciferase reporter, luminescence, 16 h; series mostly up to 46 µM
Description: NIH Molecular Libraries Probe Production Network [MLPCN] NIH Chemical Genomics Center [NCGC] MLPCN Grant: 1 R03 MH092164-01 Assay Provider: Kyungjae Myung, NHGRI, NIH Keywords: MLPCN, qHTS, NCGC, genotoxicity, cancer Assay Overview: Cancer cells divide rapidly compared to normal cells in the body. During cell division, cancer cells need to duplicate their genome by DNA replication. The failure of genome duplication leads to cancer cells' death. Therefore, inhibitors of DNA replication could specifically kill cancer cells. Based on this concept, many chemotherapeutic agents were developed and have been used to treat cancer patients. However, there are a limited number of agents available in the clinical setting, and some of those that do exist have low efficacy and severe side effects. Therefore, if we can find the compounds that effectively block DNA replication either by directly damaging DNA or by inhibiting other cellular mechanisms, the options for cancer treatment will be broadened. With this in mind, we developed a quantitative high-throughput ELG1-luciferase reporter gene assay. Since the level of human ELG1 protein is enhanced in response to genetic stresses, increases in luciferase activity can be used to identify compounds that cause genetic stress.
Assay Protocol Summary: For genotoxicity screening, 2,000 cells in 5 uL/well were dispensed into white, solid-bottom 1536-well plates using a solenoid-based dispenser. Following transfer of 23 nL compound or DMSO vehicle by a pin tool, the plates were incubated 16 hr at 37 °C and 5% CO2. 5 ul ONE-Glo (Promega) was then added to each plate and following a 30 min incubation at room temperature, luciferase activity was quantified on a ViewLux CCD-based plate reader.
Potency means the concentration at half of the fitted maximal effect.

| SMILES | Potency |
| --- | --- |
| COc1ccc2oc(=O)c(C(=O)NCc3ccccn3)cc2c1 | inactive |
| COC(=O)[C@]1(Cc2ccccc2)N[C@H](CN(C)S(=O)(=O)c2ccc(OC(F)(F)F)cc2)[C@@H]2C(=O)N(Cc3ccccc3)C(=O)[C@@H]21 | inactive |
| Cc1cc(C(=O)COc2ccccc2Cl)c(C)n1C1CC1 | inactive |
| COCCCNC(=O)CC1C[C@H](C(=O)N2CCCCC2)[C@@]2(CCc3ccccc3)c3[nH]c4ccccc4c3CCN2C1=O (some centres undefined) | inactive |
| CCCC(CNC(=O)COC(=O)C1=NNC(=O)CC1)c1ccc(Cl)cc1Cl (centres undefined) | inactive |
| CCN(CC)CCCNC(=O)COc1ccc2oc3c(c2c1)CCCC3 | inactive |
| COc1ccc(Br)cc1CN(C)C(=O)C1CC(=O)N(C2CCCC2)C1 (centres undefined) | inactive |
| Cc1ccc(/C=N/NC(=O)c2cc3ccccc3cc2O)o1 | inactive |
| O=C(OCC(=O)N1CCCC1)c1ccco1 | inactive |
| COc1ccc(-c2n[nH]c(C)c2-c2ccccc2OC)c(O)c1 | inactive |
| CCSc1nnc(NC(=O)c2ccc(C)cc2)s1 | 1.64 µM (active) |
| CC1(C)CN(c2ccc(-c3ccnc4ncnn34)cc2)C1=O | 12.6 µM (active) |
| COc1ccc(Nc2nc(-c3ccccc3)cs2)cc1 | 0.58 µM (active) |
| Cc1noc(C)c1COc1ccc(C(=O)NCCOc2ccccc2)cc1 | inactive |
| O=C(Nc1ccn(Cc2ccccc2F)n1)c1ccc(COc2ccc(Cl)cc2Cl)o1 | inactive |
| Cc1ccc2c(c1)C1C[N+](C)(CC(=O)c3ccccc3)CCC1N2C(=O)c1ccccc1Cl (centres undefined) | inactive |
| Cc1ccc(NC(=O)C2CCC(C(C)(C)C)CC2)cc1S(=O)(=O)N1CCOCC1 (centres undefined) | inactive |
| O=C(Nc1cccc(S(=O)(=O)N2CCOCC2)c1)C12CC3CC(CC(C3)C1)C2 | inactive |
| Cc1ccc(-n2c(C)cc(C(=O)CSc3nnc4ccccn34)c2C)cc1 | 5.17 µM (active) |
| N#CCC(=O)Nc1ccc(C(=O)OCC(=O)Nc2sc3c(c2C#N)CCCC3)cc1 | inactive |
| CN(C(=O)c1cccc(NC(=O)Cc2cccc([N+](=O)[O-])c2)c1)C1CCCCC1 | inactive |
| Cc1c(C(=O)Nc2ccccc2)sc2nc3n(c(=O)c12)CCCCC3 | inactive |
| CCOC(=O)C1CCN(CC(=O)Nc2ccc(OC)c(S(=O)(=O)N3CCCCC3)c2)CC1 | inactive |
| Cc1ccc(N2C(=O)N3[C@@H]4c5ccccc5OC[C@@H]4[C@@H](c4ccccc4)[C@@]3(C)C2=O)cc1 | inactive |
| CC(C)(C)OC(=O)C[C@@H]1C/C=C\C[C@@H](CC(=O)N[C@H](CO)Cc2ccccc2)C(=O)NC[C@@H](c2ccccc2)OC1=O | inactive |

| SMILES | Potency |
| --- | --- |
| O=C(COC(=O)c1n[nH]c2ccccc12)Nc1ccccc1Br | inactive |
| O=C(Nc1nc2cc3c(cc2s1)OCCO3)c1cccc(S(=O)(=O)N2CCOCC2)c1 | inactive |
| COc1ccc(C(=O)NCc2ccccc2C)cc1S(=O)(=O)NC1CCCC1 | inactive |
| COc1ccc(NS(=O)(=O)c2cc(NC(=O)c3ccc(S(=O)(=O)N(C)C)cc3)ccc2N2CCOCC2)cc1 | inactive |
| Cc1ccc(S(=O)(=O)N2CCN(C(=O)Cn3c(=O)cnc4ccccc43)CC2)c(C)c1 | inactive |
| CC[C@]12c3[nH]c4ccc(OC)cc4c3CCN1C(=O)C(CC(=O)NCc1ccco1)C[C@@H]2C(=O)N1CCN(C(=O)C2CC2)CC1 (some centres undefined) | inactive |
| Cc1ccc(NC(=O)NC(=O)CSc2nnc(-c3ccc(OC(F)F)cc3)n2N)c(C)c1 | inactive |
| Cc1cc(O)cc(O)c1C(=O)Cc1cnn(-c2ccccc2)c1 | inactive |
| Cc1ccc(S(=O)(=O)Nc2ccc3c(c2)C(=O)N([C@H](C)CO)C[C@@H](C)[C@@H](CN(C)C(=O)Nc2cccc4ccccc24)O3)cc1 | inactive |
| CN1CN(C)c2ccc([N+](=O)[O-])c3cccc1c23 | inactive |
| COc1ccc(-c2sc3ccccc3c2-c2ccc(OCCN3CCOCC3)cc2)cc1 | inactive |
| Cc1cc(CN(C)C(=O)c2cc(COc3ccc(C)c(C)c3)on2)n[nH]1 | 2.91 µM (active) |
| Cc1ccc(NC(=O)NC(=O)c2ccccc2)cc1F | inactive |
| Cc1cccc(-n2ncc3c(N4CCc5ccccc54)ncnc32)c1 | 2.59 µM (active) |
| Cc1ccnc(Nc2nc3ccccc3s2)n1 | 2.06 µM (active) |
| CC(C)C(=O)Nc1ccc2c(c1)oc1ccccc12 | 4.11 µM (active) |
| Cc1cc(C(=O)CSc2nc(N)cc(=O)[nH]2)c(C)n1-c1cccc(F)c1 | inactive |
| COc1cc2ccccc2cc1C(=O)Nc1ccc(NC(=O)c2cccs2)cc1 | inactive |
| CC(Sc1ncnc2c1cnn2-c1ccccc1)C(=O)Nc1ccc(N2CCOCC2)cc1 (centres undefined) | inactive |
| Oc1ccc(N=Cc2sc3ccccc3c2Cl)cc1 | inactive |
| CCn1nc(C(=O)NNS(=O)(=O)c2cc(/C=C/C(=O)O)cc(OC)c2OC)c2ccccc2c1=O | inactive |
| COc1ccc(C(=O)Nc2ccccc2C(=O)NCc2ccco2)cc1 | inactive |
| Cc1cc(=O)oc2cc(NC(=O)C(C)Oc3ccccc3)ccc12 (centres undefined) | inactive |
| O=C(CNC(=O)c1ccc(F)cc1)c1ccccc1 | 8.2 µM (active) |
| Cc1sc(NC(=O)c2ccc3ncsc3c2)c(C(N)=O)c1C | 2.31 µM (active) |

| SMILES | Potency |
| --- | --- |
| COc1ccc2sc(-c3ccc(S(C)(=O)=O)cc3)c(C#Cc3cncn3C)c2c1 | inactive |
| CC(=O)Oc1ccc(NC(=O)CCC2CCCCC2)c(C(=O)O)c1 | inactive |
| CN1C(=O)[C@H]2[C@@H](/C=C/c3ccccc3)N3C(=O)CN(Cc4ccc(-c5ccccc5)cc4)C(=O)[C@@]3(C)[C@H]2C1=O | inactive |
| C/C(=N\Nc1ncc(Cl)cc1Cl)c1cccs1 | 5.17 µM (active) |
| CC1(C)CC[C@@]2(C(=O)O)C(C1)C1=CCC3[C@@]4(C)CC[C@H](O)C(C)(C)C4CC[C@@]3(C)[C@]1(C)C[C@H]2O (some centres undefined) | inactive |
| Cc1noc(C)c1C(=O)OC(C)C(=O)Nc1ccc2c(c1)OCO2 (centres undefined) | inactive |
| O=C(Nc1cc(S(=O)(=O)Nc2ccc(Cl)cc2)ccc1O)c1ccc(F)cc1F | inactive |
| CCOC(=O)C1=CN(Cc2ccc(Br)cc2)S(=O)(=O)N(C)C1C (centres undefined) | inactive |
| Cc1cc(C)nc(Nc2ncn[nH]2)n1 | inactive |
| CC(=O)c1c(C)[nH]c(C(=O)COC(=O)c2cccs2)c1C | inactive |
| CC(=O)Nc1ccc(/C=N/NC(=O)c2cccs2)cc1 | 16.4 µM (active) |
| C/C(=N\NC(=O)Cc1ccc(Br)cc1)c1cccnc1 | inactive |
| CN1C/C(=C/c2cccs2)C(=O)/C(=C\c2cccs2)C1 | inactive |
| CC1CCCCC1NC(=O)COc1ccc(C#N)cc1 (centres undefined) | inactive |
| CSc1ccccc1NC(=O)c1cc(C2CC2)on1 | 23.1 µM (active) |
| COc1ccc(-c2noc(CCCC(=O)NC3CCCC3)n2)cc1OC | inactive |
| CC(=O)c1sc(NC(=O)C2=NN(c3ccccc3)C(=O)CC2)nc1C | inactive |
| CCN(CC)C(=O)[C@H]1CC(CC(=O)NCc2ccco2)C(=O)N2CCc3c([nH]c4ccccc34)[C@]12C (some centres undefined) | inactive |
| CCOc1cccc(C(=O)Nc2cnn(Cc3ccccc3)c2)c1 | inactive |
| CC(=O)c1cccc(OCC(=O)OCC(=O)Nc2cc(S(=O)(=O)N3CCCCC3)ccc2C)c1 | inactive |
| Cc1cc(C(=O)OCC(=O)N2C(C)CCCC2C)c2ccccc2n1 (centres undefined) | inactive |
| Cc1cccc(NC(=O)c2ccc(S(=O)(=O)N(C)c3ccccc3)cc2)n1 | inactive |
| CCOC(=O)c1[nH]c2ccc(C)cc2c1N=C(C)N(C)C | inactive |
| Cc1cccc(C)c1OCCN1CCOCC1 | inactive |
| CC(=O)Nc1ccc(-c2nc3ccccc3o2)cc1 | 3.26 µM (active) |

| SMILES | Potency |
| --- | --- |
| CC(=O)Nc1cccc(Nc2nc(-c3cccs3)nc3ccccc23)c1 | inactive |
| CC(Oc1ccc2c(-c3ccccc3)cc(=O)oc2c1)C(=O)NC(Cc1c[nH]c2ccccc12)C(=O)O (centres undefined) | inactive |
| Cc1nc2ccc(S(=O)(=O)N(C)CC(=O)NC(C)c3ccccc3)cc2s1 (centres undefined) | inactive |
| Oc1c(Br)cccc1/C=N/Nc1c(F)c(F)c(F)c(F)c1F | inactive |
| O=C(Nc1cccnc1)c1noc2c1CCCCC2 | 2.31 µM (active) |
| COC(=O)CCC(=O)N1CCCC(CO)(Cc2ccccc2)C1 (centres undefined) | 20.6 µM (active) |
| CCOC(=O)CCCCCC(=O)Nc1ccc2c(c1)CC(=O)N([C@@H](C)CO)C[C@H](C)[C@@H](CN(C)Cc1ccccc1)O2 | inactive |
| CC(Sc1nncn1C)C(=O)NCCC1=CCCCC1 (centres undefined) | inactive |
| COCCN(CCOC)S(=O)(=O)NC[C@H]1O[C@@H](n2cnc3c(N)ncnc32)[C@H](O)[C@@H]1O | inactive |
| COc1cc(OC)cc(-c2sc3ccc(OC)cc3c2-c2ccc3cc[nH]c3c2)c1 | inactive |
| O=C(Nc1ccccc1N1CCN(C(=O)c2ccccc2)CC1)c1ccc2c(c1)OCO2 | inactive |
| CN(c1ccc(C(=O)N2CCc3ccccc3C2)cc1)S(C)(=O)=O | inactive |
| O=C(CN1C(=O)NC2(CCCCCC2)C1=O)NCc1ccc(F)cc1 | inactive |
| COc1ccc2oc(-c3cccc(NC(=O)CSc4ccc(Cl)cc4)c3)nc2c1 | inactive |
| CCCN=C1N(C)C[C@@H]2[C@@H]3C(=O)N(Cc4ccccc4)C(=O)[C@@H]3[C@](C)(C(=O)OC)N12 | inactive |
| CC1CC(=NNC(=O)C2COc3ccccc3O2)CC(C)(C)C1 (centres undefined) | inactive |
| CN(Cc1ccc(CNC[C@H]2O[C@@H](n3cnc4c(N)ncnc43)[C@H](O)[C@@H]2O)o1)S(C)(=O)=O | inactive |
| CCCc1cc(C(=O)N2CCCC(CO)(CCCc3ccccc3)C2)n(C)n1 (centres undefined) | inactive |
| O=C(CSc1ccc(-c2ccc(F)cc2)nn1)Nc1ccc2c(c1)OCCO2 | inactive |
| Nc1ccc(-c2nnc(-c3ccccc3)o2)cc1 | 16.4 µM (active) |
| O=C(COC(=O)c1ccccc1O)NCc1ccco1 | inactive |
| COc1cccc(/C=C/c2ccc3ccccc3n2)c1OC(C)=O | 0.206 µM (active) |
| CC(=O)Nc1ccc(/C=C/C(=O)c2ccccc2)cc1 | 16.4 µM (active) |
| Cc1ccc(-c2noc(CSc3nnc(-c4ccncc4)n3-c3ccc(F)cc3)n2)cc1 | inactive |
